Source: PubChem BioAssay (National Center for Advancing Translational Sciences (NCATS))
An excerpt weighted towards active compounds, which were near 13% of everything screened.
LASV entry inh: qHTS for Inhibitors of binding or entry into cells for Lassa Virus; 300,000 tested, 1.2% active; AID 540256, 2011; Lassa virus pseudotype entry inhibition, cell reporter; Potency, µM (highest dose often 37.9 µM), actives largely listed as inhibitors; calls by dose curve; tested in HEK293 cells; also: nearly all actives have a fitted effect of over 50% in size
Shiga inhibitor: A qHTS for Small Molecule Inhibitors of Shiga Toxin; 290,000 tested, 9.2% active; inhibition, % at 38.7 µM; AID 2315, 2010; Vero cells, Shiga toxin protein synthesis inhibition reporter; in the data active = inhibition mostly above about 28%, no sharp cut-off; inactive = mostly below about 43%
HCV inh: qHTS Assay for Inhibitors of Hepatitis C Virus (HCV). AID 651820, 2012. Potency, µM (highest dose often 41.8 µM), actives largely listed as inhibitors. Huh7.5.1 HCVcc-Cre infection, luciferase reporter, 44 h. 340,000 tested, 3.4% active; active = well fitted inhibition curve with a large enough effect; inconclusive = small, poorly fitted or top-dose-only effect, or another doubt; inactive = no such curve, though single readings can be large or run the other way
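Infectious HCV cell culture screen: compound-treated cells (1,000/well, pre-plated 4 h) are infected with HCVcc-Cre at roughly 0.5 moi and grown 44 h. Infection is quantified by luciferase signal after 15 min substrate incubation at room temperature.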
CHX counter: Cycloheximide Counterscreen for Small Molecule Inhibitors of Shiga Toxin. cell reporter, cycloheximide protein synthesis inhibition counterscreen. max response, %. 300,000 tested, 12% active. AID 2314, 2010; in the data active = max response mostly above about 13%, no sharp cut-off; inactive = mostly below about 14%; also: read at 38.3 µM for the half of the compounds with a filed dose
FMDV inh: High Throughput Screening for Foot and Mouth Disease Virus Antivirals; FMDV antiviral cell-based qHTS; Potency, µM (top dose mostly 57.9 µM), most hits filed as inhibitors; 410,000 tested, 1.2% active; calls by dose curve; tested in HEK293T cells; also: read-out not given here; nearly all actives have a fitted effect of over 45% in size
Marburg entry inh: qHTS for inhibitors of binding or entry into cells for Marburg Virus. Marburg virus pseudotyped entry inhibition, cell reporter. Potency, µM (titrated, usually from 37.8 µM), most hits filed as inhibitors. 300,000 tested, 1.8% active; calls by dose curve; tested in HEK293 cells
Hits are given with their value.

Results for COc1ccc2c(c1)c1c(c(=O)n(-c3ccc(F)c(Cl)c3)c(=O)n1Cc1ccccc1C)n2C ?
LASV entry inh: inactive; FMDV inh: inactive

Results for O=C(Oc1ccc2ccc(OC(=O)N3CCOCC3)cc2c1)N1CCOCC1 ?
LASV entry inh: inactive; Shiga inhibitor: inactive; HCV inh: inactive; CHX counter: 11.5; FMDV inh: inactive; Marburg entry inh: inactive

Results for CCCc1cc(=O)[nH]c(SCCN2C(=O)c3ccccc3C2=O)n1 ?
Shiga inhibitor: inactive; HCV inh: inactive; CHX counter: inactive; FMDV inh: inactive

How did Cc1cc(Cc2cc(C)c(N)cc2C)c(C)cc1N do in these assays?
LASV entry inh: inactive; Shiga inhibitor: inactive; HCV inh: inactive; CHX counter: inactive; FMDV inh: inactive; Marburg entry inh: inactive

Results for COc1cc(-c2cc(C(=O)Nc3ccc(S(=O)(=O)NCc4ccco4)cc3)c3ccccc3n2)cc(OC)c1OC ?
LASV entry inh: inconclusive; Shiga inhibitor: inactive; HCV inh: 0.28µM; CHX counter: inactive; FMDV inh: inconclusive; Marburg entry inh: inconclusive

Results for O=C(c1ccco1)N1CCN(C(=O)c2ccco2)C1=S ?
LASV entry inh: inconclusive; HCV inh: inconclusive; FMDV inh: 32µM; Marburg entry inh: inconclusive

What do the screens show for `COCc1cc(C)nc(SCC[N+](C)(C)CC(=O)c2ccc(Br)cc2)c1C#N`?
LASV entry inh: inactive; Shiga inhibitor: inactive; HCV inh: 32µM; CHX counter: inactive; FMDV inh: inactive; Marburg entry inh: inactive

Results for Cc1ccsc1C(=O)NNC(=O)C1CCCCC1C(=O)O (stereo unspecified) ?
LASV entry inh: inconclusive; Shiga inhibitor: 65; HCV inh: inactive; CHX counter: 31; FMDV inh: inactive; Marburg entry inh: inactive

What do the screens show for `Cc1ccc2nc(SCC(=O)O)nc(C)c2c1`?
LASV entry inh: inactive; Shiga inhibitor: inactive; HCV inh: inactive; CHX counter: inactive; Marburg entry inh: inactive

How did CC1CCN(CCCCOc2ccc(C(=O)c3ccccc3)cc2)CC1 do in these assays?
LASV entry inh: 15.8µM; Shiga inhibitor: inactive; HCV inh: inconclusive; CHX counter: inactive; FMDV inh: inactive; Marburg entry inh: inconclusive

What do the screens show for `COc1cc(OC)cc(C(=O)NC(=S)Nc2cc3oc4ccccc4c3cc2OC)c1`?
LASV entry inh: inconclusive; Shiga inhibitor: inactive; HCV inh: 1.78µM; CHX counter: inactive; FMDV inh: inactive; Marburg entry inh: inconclusive

How did Cc1c(C(=O)OCC(=O)N(C)c2ccccc2)cccc1[N+](=O)[O-] do in these assays?
LASV entry inh: inactive; Shiga inhibitor: inactive; HCV inh: inactive; CHX counter: inactive; FMDV inh: inactive; Marburg entry inh: inactive

What do the screens show for `N#Cc1c(N2CCN(c3ccc(F)cc3)CC2)nc(N)c2c(N)nc3c(c12)CC(=O)N3C1CC1`?
LASV entry inh: inactive; Shiga inhibitor: inactive; HCV inh: inconclusive; CHX counter: inactive; FMDV inh: inactive; Marburg entry inh: inactive

How did Oc1cc(-c2ccc(N3CCCCC3)nc2)cc2cccnc12 do in these assays?
FMDV inh: inactive

How did Fc1ccc(NC(=S)Nc2cccc3cnccc23)cc1 do in these assays?
Shiga inhibitor: inactive; HCV inh: inactive; CHX counter: 17; FMDV inh: inactive; Marburg entry inh: inactive

What do the screens show for `O=C(Nc1cccc2ccccc12)/C(Cl)=C/c1ccccc1`?
LASV entry inh: inactive; Shiga inhibitor: 81.5; HCV inh: inactive; CHX counter: 41.8; FMDV inh: inactive; Marburg entry inh: inactive

What do the screens show for `CN(C)c1ccc(/C=N/NC(=O)CCc2c[nH]c3ccccc23)cc1`?
LASV entry inh: 2µM; Shiga inhibitor: inactive; HCV inh: inactive; CHX counter: inactive; FMDV inh: inactive; Marburg entry inh: inconclusive

How did CC(=O)Nc1ccccc1 do in these assays?
HCV inh: inactive; FMDV inh: inactive

How did CCCCOc1ccc(C(=O)NCCCC(=O)N2CCCCC2)cc1 do in these assays?
LASV entry inh: inconclusive; Shiga inhibitor: inactive; HCV inh: inactive; CHX counter: inactive; Marburg entry inh: inactive

How did CCc1nc2c(OCc3cc(Cl)cc(Cl)c3)cccn2c1N(C=O)Cc1ccc(OC)cc1 do in these assays?
FMDV inh: inactive

What do the screens show for `CC1CN(S(=O)(=O)c2cccc(C(=O)NN3CCN(C)CC3)c2)CC(C)O1` (stereo unspecified)?
LASV entry inh: inactive; Shiga inhibitor: inactive; HCV inh: inactive; CHX counter: inactive; FMDV inh: inactive; Marburg entry inh: inactive

What do the screens show for `CCCN1Cc2cccc(C(=O)Nc3ccc(-c4nc5ccccc5[nH]4)cc3)c2C1=O`?
LASV entry inh: inactive; Shiga inhibitor: inactive; HCV inh: inconclusive; CHX counter: 18.2; FMDV inh: inactive; Marburg entry inh: inactive

Results for COC(=O)c1sc(NC(=O)c2oc3ccccc3c2C)nc1C ?
LASV entry inh: inconclusive; Shiga inhibitor: 38; HCV inh: inactive; CHX counter: 28; FMDV inh: inactive; Marburg entry inh: inactive

What do the screens show for `CN(C)c1cccc(C(=O)n2cc(C(=O)c3cc(F)ccc3O)cn2)c1`?
LASV entry inh: inactive; Shiga inhibitor: 97; HCV inh: inactive; CHX counter: inactive; FMDV inh: inactive; Marburg entry inh: inactive

What do the screens show for `CCSc1nnc2nc3[nH]c4c(C)cccc4c3nn12`?
LASV entry inh: inactive; Shiga inhibitor: 62; HCV inh: inactive; CHX counter: 40; FMDV inh: inactive; Marburg entry inh: inconclusive

What do the screens show for `CC1CCc2c(sc3nc(-c4cc5cc(Br)ccc5oc4=O)[nH]c(=O)c23)C1` (stereo unspecified)?
LASV entry inh: inactive; FMDV inh: inactive

How did CCn1c(O)c(N=NC(=O)CNc2ccc(C)cc2)c2ccccc21 do in these assays?
LASV entry inh: inconclusive; Shiga inhibitor: inactive; HCV inh: inactive; CHX counter: inactive; FMDV inh: inactive; Marburg entry inh: inactive

How did CC(C)(C)C(=O)CSc1nc2ncc(Br)cc2[nH]1 do in these assays?
LASV entry inh: inactive; Shiga inhibitor: inactive; HCV inh: inactive; CHX counter: 36; FMDV inh: inactive; Marburg entry inh: inactive

How did COc1cccc(-c2cc(C(=O)N3CCN(C(c4ccccc4)c4ccccc4)CC3)no2)c1 do in these assays?
LASV entry inh: inactive; Shiga inhibitor: inactive; HCV inh: inactive; CHX counter: inactive; FMDV inh: inactive; Marburg entry inh: inactive

Results for Cc1cc(N2C(=O)c3ccccc3C2=O)n(C)n1 ?
LASV entry inh: inactive; Shiga inhibitor: inactive; HCV inh: inactive; CHX counter: inactive; FMDV inh: inactive; Marburg entry inh: inconclusive

What do the screens show for `Cc1cn(CC(=O)NCc2ccccc2)c(=O)[nH]c1=O`?
HCV inh: inactive; FMDV inh: inactive

Results for Cc1ccc2nc3c(cc(C(=O)NCc4ccccc4)c(=N)n3CCCn3ccnc3)c(=O)n2c1 ?
HCV inh: inactive; FMDV inh: inactive

How did COC(=O)/C(C#N)=C/c1c(-c2ccccc2)nc2n1CCS2 do in these assays?
LASV entry inh: inactive; Shiga inhibitor: inactive; HCV inh: inactive; CHX counter: inactive; FMDV inh: inactive; Marburg entry inh: inactive

How did COC(=O)CSc1nnc(CSc2nc(C)cc(C)n2)n1Cc1ccco1 do in these assays?
LASV entry inh: inactive; Shiga inhibitor: inactive; HCV inh: inactive; CHX counter: inactive; FMDV inh: inactive; Marburg entry inh: inactive
